Shown are actives, neighbours in structure and some others; about 2.3% of the full set was active somewhere.
CCT chaperon mod – changes cytosolic chaperonin activity; purified chaperonin ATPase assay, HTRF ADP detection, 30 min; 360,000 tested, 0.3% active; activity change, % (concentration not given with the values), hits read low; in the data active means activity change below about -30%; further: on the % scale 0 is the no-effect control and ±100 the full control effect
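Nucleotide hydrolysis assay: TRiC at 20–40 nM final (set by batch activity) with 10 uM ATP, 30 min at 37 °C, in presence of 76 uM compound. Detection by competitive ADP HTRF, 30 min ambient.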
aSyn rescue – rescues yeast growth from alpha-synuclein toxicity; Yeast expressing alpha-synuclein, growth rescue, BacTiter-Glo, 24 h; Potency, µM (highest dose often 46.1 µM), for inactives: at the top dose growth rescue (activation), hits mostly activators; 370,000 tested, 0.14% active; AID 652106; further: potency means the concentration at half of the fitted maximal effect; % of control where 0% means no effect; nearly all actives have a fitted effect of over 65% in size
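Galactose-induced alpha-syn yeast (OD600=0.02, raffinose-pregrown) + pinned cpd, 24 hr, 30 deg C; growth by BacTiter-Glo luminescence. Growth restoration scores as activation.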
Mm-Cpn inhibitor – M. maripaludis TRiC chaperonin inhibition | purified Mm-Cpn ATPase, ADP Transcreener TR-FRET | Potency, µM (highest dose often 76.9 µM), for the others: at the highest dose activity, negative = inhibition, actives largely listed as inhibitors | 330,000 tested, 0.031% active; further: potency means the concentration at half of the fitted maximal effect; on the % scale 0 is the no-effect control and ±100 the full control effect; nearly all actives have a fitted effect of over 80% in size
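Measured: ADP formation by purified Mm-CPN. Conditions: 25 nM protein, 10 uM ATP, Tris pH 7.4 with Mg2+, K+ and DTT, 37°C for 30 min. Detection: Transcreener HTRF after 30 min at room temperature.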
Abeta rescue – restores growth of yeast expressing A-beta42 peptide; yeast expressing A-beta42, growth rescue, OD600, 48 h; response scale: 0% DMSO, 100% iron-clioquinol control; Potency, µM (titrated, usually from 46.1 µM), usual class: activators; 410,000 tested, 0.063% active; further: potency means the concentration at half of the fitted maximal effect; nearly all actives have a fitted effect of over 55% in size
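Yeast A-beta toxicity model in growth medium with pinned compounds, 48 h at 30 C; growth read as absorbance at 600 nm. Normalized to FeCl3/clioquinol equimolar mix (positive) and DMSO (negative).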
TDP-43 yeast inh – inhibitors of TDP-43 toxicity in yeast. Potency, µM (titrated, usually from 46.1 µM), inactives show at the top dose growth rescue (activation), hits mostly activators. TDP-43 expressing yeast growth rescue, BacTiter-Glo, 24 h. AID 652104. 410,000 tested, 1.8% active; further: potency means the concentration at half of the fitted maximal effect; % of control where 0% means no effect; nearly all actives have a fitted effect of over 50% in size
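Cell-based yeast growth screen: TDP-43 expression induced in galactose, inoculum OD600=0.02 after raffinose pregrowth to mid-log. Read-out BacTiter-Glo luminescence at 24 hr, 30 deg C; inhibition of toxicity seen as signal increase.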
FUS yeast rescue – FUS proteinopathy suppression in yeast | Potency, µM (titrated, usually from 76.6 µM), most hits filed as activators | S. cerevisiae FUS-expressing, growth rescue, OD600, 24 h | AID 1347120 | 390,000 tested, 0.24% active;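 further: potency means the concentration at half of the fitted maximal effect; plate controls were DMSO vehicle for no effect and reference control for full effect; nearly all actives have a fitted effect of over 55% in size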
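Steps: raffinose overnight preculture; dilution to OD 0.005 in 2% galactose minimal medium; compound addition (concentration series); 24hr at 30C, 99% humidity; absorbance read at 600 nm.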
* = called active by the depositor; i = inactive; ? = inconclusive; . = no result given; [ ] = another dose, or the depositor's remark. Unless noted, the call rests on the fitted dose curve; in most records, active means well fitted curve in the direction sought with a large enough effect; inconclusive means small, poorly fitted or top-dose-only effect, or another doubt; inactive means no such curve, though single readings can be large; an effect the other way counts as inactive or inconclusive.

SMILES | CCT chaperon mod | aSyn rescue | Mm-Cpn inhibitor | Abeta rescue | TDP-43 yeast inh | FUS yeast rescue
COCc1nnc(NC(=O)c2ccc(S(=O)(=O)N3CCCc4ccccc43)cc2)o1 | 2.3 | ? | -0.1% | i | ? | ?
Oc1[nH]c2c(Cl)cc(Cl)cc2c1N=NC(=S)NCC1CCCO1 (stereo not given) | -39.8* | 12.0% | -0.4% | i | ? | i
CC(Oc1ccccc1)C(=O)Nc1nnc2n1CCS2 (stereo not given) | . | . | . | i | 14.9% | i
Cc1cc(C)cc(C(=O)NCCc2csc(-c3ccc(C(F)(F)F)cc3)n2)c1 | . | . | . | i | 16.0% | i
CCOC(=O)[C@@]12CCC3=C1N(CCC3)C(=O)[C@H](CC(=O)NCCCCc1ccccc1)C2 | . | . | . | . | . | i
C/C(=N\Nc1ccc(F)cc1F)c1ccccc1O | 4.1 | 2.2% | 1.7% | i | 12.6µM* | i
Cc1ccccc1Cn1nnc2c(=O)[nH]c(C3CCCN(C(=O)c4ccc(C(C)(C)C)cc4)C3)nc21 (stereo not given) | . | . | . | i | ? | ?
COC(=O)CNc1cc(S(=O)(=O)N2CCCCC2)ccc1Oc1ccc(C(=O)OC)cc1 | -1.2 | ? | -0.8% | i | -2.2% | i
O=C(COc1ccccc1)NC(=S)N1CCc2ccccc21 | -1.7 | -4.7% | 0.6% | i | 12.1% | i
CCN(CC)c1ccc(C(=C2C=CC(=[N+](CC)CC)C=C2)c2ccc(S(=O)(=O)O)cc2S(=O)(=O)[O-])cc1 | 0.5 | -57.2% | . | i | -61.5% | 31.6µM*
O=C(NCCc1nc2ccccc2n1CCCOc1ccccc1)C1CCCCC1 | . | -0.7% | . | . | . | .
Cc1cc(Br)ccc1NC(=S)NCCc1ccccc1 | 1.2 | 8.3% | 2.5% | 11.2µM* | ? | i
CSc1c(-c2ccccn2)c(N)nn1C(=O)C1CCC1 | -2.6 | -12.5% | 1.5% | i | 11.2µM* | i
CSc1ccc(/C=C/C(=O)OCC(=O)NC2CCCC2)cc1 | -0.8 | -1.4% | . | i | 20µM* | i
COc1cc2c(cc1OC)C(c1ccc(Cl)cc1)N(c1ccc(C)c(F)c1)C(=O)C2 (stereo not given) | . | . | . | i | 35.5µM* | ?
CC(C)c1ccc(-c2noc(SCC(=O)N(C)c3ccc(F)cc3)n2)cc1 | . | . | . | i | 14.3% | ?
O=C(Nc1ccc2c(c1)OCO2)c1cc(C2CCCN(C(=O)CCCc3ccccc3)C2)on1 (stereo not given) | 1.7 | 17.2% | . | i | ? | ?
CS(=O)(=O)N1CCN(/[N+]([O-])=N/Oc2ccc([N+](=O)[O-])cc2[N+](=O)[O-])CC1 (tested in a mixture with another compound) | . | -34.4% | . | . | . | .
CN(C)c1ccc(N/C=C/C(=O)C(C)(C)C)cc1 | -3.4 | 2.5% | 22.4µM* | i | 6.1% | ?
COc1ccc(C)cc1NC(=O)c1c(C)oc2ncn(CC(C)C)c(=O)c12 | . | . | . | i | 15.8µM* | ?
Cc1ccc(NC(=O)c2nc[nH]c2C(=O)N[C@@H](C)c2ccccc2)cc1 | -1.4 | 8.2% | . | ? | ? | i
CCc1ccc(C(C)NC(=S)NCc2ccc(F)cc2)cc1 (stereo not given) | 0.2 | -9.4% | -1.3% | 4.47µM* | 26.6% | i
Cc1ccc2c(c1)C(c1ccc(F)cc1)N(C(=O)c1ccc(S(=O)(=O)N3CCCCC3)cc1)CC(=O)N2 (stereo not given) | . | . | . | i | -8.9% | 31.6µM*
Cc1ccccc1N1C(=O)c2cccc3cccc(c23)C1=O | 0.7 | -22.0% | 0.7% | i | 20µM* | i
CCCc1nc(SCC(=O)Nc2nc3c(s2)CCCC3)c2ccccc2n1 | 1.3 | -8.6% | -1.5% | i | 1.1% | ?
SMILES | CCT chaperon mod | aSyn rescue | Mm-Cpn inhibitor | Abeta rescue | TDP-43 yeast inh | FUS yeast rescue
Cc1ccc(S(=O)(=O)N2CCN(c3nc(-n4ccnc4)nc4ccccc34)CC2)cc1 | . | 2µM* | . | . | . | .
C=C1C(=O)[C@]23C[C@H]1CCC2[C@@]1(C)C(C[C@@H]3O)[C@](C)(C(=O)OC)CC[C@@H]1OC(C)=O (stereo not given in full) | 1.2 | -81.1% | . | i | ? | i
COc1ccc(/C(O)=C2\C(=O)C(=O)N(CCN(C)C)C2c2cc(OC)c(OC)c(OC)c2)c(C)c1 (stereo not given) | -2.5 | 4.1% | 1.2% | i | 6.4% | i
O=C(Nc1cccc(C(F)(F)F)c1)c1cc2nc(-c3ccccc3)cc(C(F)(F)F)n2n1 | . | . | . | i | 4.4% | i
Oc1ccc(Cl)cc1N=Nc1ccccc1 | 1.1 | 7.1% | 0.2% | i | -2.3% | i
COc1ccc(CNc2nc3ccccc3n2CCN2CCOCC2)cc1 | -45.0* | -2.6% | -0.1% | i | -7.7% | i
O=C(N/N=C\c1cc(Br)cs1)C1COc2ccccc2O1 (stereo not given) | -0.3 | 14.0% | 2.4% | ? | 35.5µM* | i
COc1ccccc1-c1cc2nc(C)c(CCC(=O)NCCc3ccc(SC)cc3)c(C)n2n1 | . | . | . | i | -37.4% | i
CC(C)(Oc1ccc(Cl)cc1)C(=O)Nc1nc2ccc(S(C)(=O)=O)cc2s1 | . | . | . | i | 12.6µM* | ?
Cc1ccc(CNC(=O)C2(C)CCN2C(=O)Cc2ccc(-c3ccccc3)cc2)cc1 (stereo not given) | 0.1 | ? | . | i | 35.5µM* | i
O=C(COc1ccccc1)Nc1ccc2nc(SCC(=O)N3CCCC3)sc2c1 | . | . | . | i | 31.6µM* | i
N#Cc1cccc(-c2ccccc2C(=O)NC2CCCCN(Cc3ccc(Cl)cc3)C2=O)c1 (stereo not given) | . | . | . | . | . | i
Nc1nc(Cl)nc2c1ncn2[C@@H]1O[C@H](CO)[C@@H](O)[C@@H]1F | . | . | . | . | . | i
c1ccc(N2CCN(Cc3nnc(-c4ccc5c(c4)OCO5)o3)CC2)cc1 | . | . | . | i | 0.0% | i
COC(=O)[C@@]12C[C@@H](CC(=O)NCc3cccc(C(F)(F)F)c3)C(=O)N(Cc3ccc4c(c3)OCO4)C1=CCC(C)(C)C2 | . | 0.1% | . | i | 0.0% | ?
CCCCCCC(=O)N1C/C=C\C(c2ccc(OC)cc2)N(Cc2ccc(F)cc2)C(=O)C1 (stereo not given) | 0.6 | 7.7% | 4.2% | i | 28.2µM* | ?
O=C(COC(=O)c1cc([N+](=O)[O-])ccc1N1CCOCC1)c1ccccc1Cl | 1.3 | 10.4% | 0.0% | i | ? | i
Nc1cccc2c1C(=O)N(Cc1cccc(Cl)c1)C2=O | 0.0 | ? | 3.4% | i | 20µM* | i
CN1CCN(/C=N/C2=C(C#N)C(c3ccccc3)C3=C(CC(C)(C)CC3=O)O2)CC1 (stereo not given) | -34.3* | -2.2% | 0.2% | i | -8.8% | i
COc1cc(/C=C/c2cc[n+](C)c3ccccc23)cc(OC)c1OC | . | 16.2% | . | . | . | .
Cc1nc2ccc(NC(=O)c3ccc(F)cc3F)cc2c(=O)[nH]1 | . | . | . | . | . | i
COc1cccc(-c2nc(CCl)cs2)c1OC | -0.5 | 0.8% | -3.9% | i | 14.1µM* | i
COc1ccc(OC)c(NC2c3ncccc3C(=O)N2Cc2ccco2)c1 (stereo not given) | -3.1 | 2.0% | 0.1% | i | -7.9% | 35.5µM*
O=C(CSc1ccc([N+](=O)[O-])cn1)Nc1cc(C(F)(F)F)ccc1N1CCOCC1 | -0.8 | 19.6% | 0.6% | i | 20µM* | .
COc1cccc(N2CCN(C(=O)c3ccc(CS(=O)c4cccc(Cl)c4)o3)CC2)c1 (stereo not given) | . | . | . | i | 25.9% | i

From PubChem BioAssay
